From PubChem BioAssay (Tox21) come the findings set out here.

A number with no mark means an inactive call. Inconclusive results are not listed. Activity calls are given as the source filed them. Unless noted, calls come from the whole dose curve.

Assay [1] is described as follows: Nuclear factor erythroid 2-related factor 2/antioxidant responsive element (Nrf2/ARE) small molecule agonists: qHTS cell viability counter screen in human keratinocytes (AID 1919968; active = well fitted curve in the direction sought with a large enough effect in the repeat runs; an effect the other way counts as inactive or inconclusive; note: potency is the fitted concentration of half-maximal effect; nearly all actives have a fitted effect of over 55% in size). In short, it runs like this: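 KeratinoSens cells (HaCaT keratinocytes stably carrying an ARE-luciferase reporter) were seeded at 1,500 cells/well and rested 5 h at 37 C/5% CO2. They were then exposed to compounds in DMSO for 23 h. Viability was read by CellTiter-Fluor fluorescence after 1 h.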

Assay [2] can be described thus: G protein-coupled receptor (GPCR) small molecule agonists, calcium flux assay: HEK293 wild type cell line counter screen (AID 1920065). Note: % is set by controls: 0 for no effect and ±100 for the full control effect. The method, boiled down:
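Cells were plated and cultured 18 h at 37 C/5% CO2, then loaded with calcium dye for 1 h at 37 C. Compounds in DMSO were pin-transferred in agonist mode, and fluorescence (Ex/Em 480/540) was read kinetically for 3 min at 1 s intervals.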

The nature of assay [3]: p53 small molecule agonists, cell-based qHTS assay with rat liver microsomes (AID 1963578). Note: % is set by controls: 0 for no effect and ±100 for the full control effect. The method, boiled down: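 p53RE-bla cells, 4,000/well, pre-incubated 5 h, then given compounds plus rat liver microsomes (0.5 mg/mL final) and NADPH (0.5 mg/mL final). Incubation 16 h at 37 C; beta-lactamase reporter read by LiveBLAzer fluorescence after 2 h at room temperature.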

Assay [4] can be described thus: p53 small molecule agonists, cell-based qHTS assay with human liver microsomes: qHTS cell viability counter screen (AID 1963579). Note: % is set by controls: 0 for no effect and ±100 for the full control effect; nearly all actives have a fitted effect of over 45% in size. The method, boiled down: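 p53RE-bla cells, 4,000/well, dosed 5 hours after plating, with human liver microsomes (0.5 mg/mL final) plus NADPH (0.5 mg/mL final), 16 hours at 37 C. Viability read as CellTiter-Glo luminescence after 30 min at room temperature.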

For assay [5], the target named is 5-hydroxytryptamine receptor 2A (Homo sapiens) (UniProt P28223). The assay is described as follows: 5-hydroxytryptamine receptor 2A (HTR2A) small molecule agonists, cell-based qHTS assay (AID 1963587). Note: nearly all actives have a fitted effect of over 30% in size. Note: potency is the fitted concentration of half-maximal effect. The method, boiled down:
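CHO cells stably expressing human HTR2A, plated 18 h, loaded with calcium dye 1 h at 37 C. Agonist mode: compounds added and intracellular calcium fluorescence recorded kinetically for 2 min at 1 sec intervals.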

In assay [6] the target is Muscarinic acetylcholine receptor M1 (Homo sapiens) (UniProt P11229). The assay is described as follows: Cholinergic receptor muscarinic 1 (CHRM1) small molecule agonists, cell-based qHTS assay (AID 1963589). Note: % is set by controls: 0 for no effect and ±100 for the full control effect; nearly all actives have a fitted effect of over 35% in size. In short, it runs like this:
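CHO cells stably expressing human CHRM1, seeded 18 h at 37 C/5% CO2, dye-loaded 1 h at 37 C, then given compound in agonist mode; intracellular calcium fluorescence read kinetically at 1 s intervals. Fifteen concentrations, three independent runs.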

Assay [7] concerns the target D(2) dopamine receptor (Homo sapiens) (UniProt P14416). Nature of the assay: Dopamine D2 receptor (DRD2) small molecule antagonists, cell-based qHTS assay (AID 1963595; active = well fitted inhibition curve with a large enough effect in the signal ratio in the repeat runs, with a control signal flat; the % refers to the signal ratio; note: potency is the fitted concentration of half-maximal effect). The method, boiled down: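 Antagonist mode in DRD2-HEK293 cells: after compound addition with 0.1 mM Ro20-1724, cells received quinpirole (12 nM) and NKH477 (200 nM) for 30 min at room temperature; HTRF cAMP read after 1 h detection.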

Assay [8] in a line: Nuclear factor erythroid 2-related factor 2/antioxidant responsive element (Nrf2/ARE) small molecule agonists: luciferase reporter gene qHTS assay in human keratinocytes (AID 1919969). Note: nearly all actives have a fitted effect of over 35% in size. Note: potency is the fitted concentration of half-maximal effect.
Assay [9] deals with Gonadotropin-releasing hormone receptor (Homo sapiens) (UniProt P30968). The assay is described as follows: Human gonadotropin-releasing hormone receptor (GnRHR) small molecule agonists, calcium flux assay in GnRHR-HEK293 cells (AID 1920063). Note: % is set by controls: 0 for no effect and ±100 for the full control effect; nearly all actives have a fitted effect of over 35% in size. The method, boiled down: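 HEK293 cells stably expressing human GnRHR were plated 18 h at 37 °C, loaded with calcium dye 1 h at 37 °C, then given compound in agonist mode; fluorescence (Ex/Em 480/540) read kinetically for 3 min at 1 s intervals.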

The target of assay [10] is KiSS-1 receptor (Homo sapiens) (UniProt Q969F8). Nature of the assay: Human kisspeptin (KISS1R) small molecule agonists, calcium flux assay in KISS1R-HEK293 cells (AID 1920064; active = well fitted curve in the direction sought with a large enough effect in the repeat runs; an effect the other way counts as inactive or inconclusive; note: % is set by controls: 0 for no effect and ±100 for the full control effect). In short, it runs like this:
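HEK293 cells stably expressing human KISS1R were plated 18 h at 37 °C, loaded with calcium dye for 1 h at 37 °C, then given compound by pin tool. Fluorescence (Ex/Em 480/540) was read kinetically for 3 min.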

A short description of assay [11]: p53 small molecule agonists, cell-based qHTS assay with human liver microsomes (AID 1963577). Note: % is set by controls: 0 for no effect and ±100 for the full control effect. The method, boiled down:
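p53RE-bla cells, 4,000/well, compound added after 5 h, with human liver microsomes 0.5 mg/mL and NADPH 0.5 mg/mL final; 16 h at 37 C, then LiveBLAzer 2 h RT, fluorescence.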

The nature of assay [12]: p53 small molecule agonists, cell-based qHTS assay with rat liver microsomes: qHTS cell viability counter screen (AID 1963580). Note: % is set by controls: 0 for no effect and ±100 for the full control effect; nearly all actives have a fitted effect of over 45% in size. The method, boiled down:
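Viability is assessed in parallel with the p53 reporter read: HCT-116 p53RE-bla cells receive compounds plus rat microsomes and NADPH (0.5 mg/mL final apiece), incubate 16 h at 37 C, and then CellTiter-Glo luminescence is recorded.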

The nature of assay [13]: p53 small molecule agonists, cell-based qHTS assay (AID 1963582; active = well fitted activation curve with a large enough effect in the signal ratio in the repeat runs, not every such curve was filed as active; the % refers to the signal ratio; note: % is set by controls: 0 for no effect and ±100 for the full control effect). The method, boiled down:
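p53RE-bla beta-lactamase reporter cells rested 5 h at 37 C/5% CO2, then received compounds in DMSO by pin transfer and were incubated 16 h at 37 C. LiveBLAzer B/G FRET substrate was loaded for 2 h at room temperature before fluorescence reading.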

For assay [14], the target named is 5-hydroxytryptamine receptor 2A (Homo sapiens) (UniProt P28223). Nature of the assay: 5-hydroxytryptamine receptor 2A (HTR2A) small molecule antagonists, cell-based qHTS assay (AID 1963586). Note: nearly all actives have a fitted effect of over 45% in size. Note: potency is the fitted concentration of half-maximal effect. The method, boiled down:
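Antagonist-mode intracellular calcium assay: DOI (4 nM) added after 5 min compound pre-incubation at room temperature to dye-loaded HTR2A-CHO cells. Fluorescence followed for 3 min, sampled every second.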

The target of assay [15] is Muscarinic acetylcholine receptor M1 (Homo sapiens) (UniProt P11229). Nature of the assay: Cholinergic receptor muscarinic 1 (CHRM1) small molecule antagonists, cell-based qHTS assay (AID 1963588). Note: nearly all actives have a fitted effect of over 40% in size. Note: potency is the fitted concentration of half-maximal effect. In short, it runs like this:
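CHRM1-CHO calcium-flux assay, antagonist mode. Cells were seeded 18 h, dye-loaded 1 h at 37 C and given compound for 5 min at RT, then acetylcholine was added at 50nM. FDSS fluorescence was read 3 min; 15 concentrations, three runs.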

Assay [16] has as its target Beta-2 adrenergic receptor (Homo sapiens) (UniProt P07550). Nature of the assay: Adrenergic beta2 receptor (ADRB2) small molecule antagonists, cell-based qHTS assay (AID 1963592). Note: series mostly up to about 92 µM; % is set by controls: 0 for no effect and ±100 for the full control effect; nearly all actives have a fitted effect of over 50% in size. The method, boiled down: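 Cells (CHO, stable ADRB2 overexpression) incubated 18-20hr at 37C; compounds added from DMSO; agonist mix (1nM isoproterenol, 100uM IBMX, 25uM Ro-20-1724) added; 0.5hr RT; d2-cAMP and anti-cAMP-cryptate added; 1hr RT; 665/615 nm read.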

Assay [17] concerns the target D(2) dopamine receptor (Homo sapiens) (UniProt P14416). Nature of the assay: Dopamine D2 receptor (DRD2) small molecule agonists, cell-based qHTS assay (AID 1963594). Note: % is set by controls: 0 for no effect and ±100 for the full control effect; nearly all actives have a fitted effect of over 35% in size. The method, boiled down:
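HEK293 cells stably expressing human DRD2, pre-treated with PDE inhibitor Ro20-1724 (0.1 mM final) and compound 10 min at room temperature, then stimulated with NKH477 (200nM […]) for 30 min. cAMP read by HTRF (665/620 nm).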

Assay [18] can be described thus: p53 small molecule agonists, cell-based qHTS assay: qHTS cell viability counter screen (AID 1963581). Note: % is set by controls: 0 for no effect and ±100 for the full control effect; nearly all actives have a fitted effect of over 45% in size. In short, it runs like this:
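p53RE-bla HCT-116 cells were exposed to compounds for 16 h at 37 C; after the beta-lactamase FRET read in the same wells, CellTiter-Glo was added and luminescence (intracellular ATP) read after 30 min at room temperature.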

The nature of assay [19]: cAMP Responsive Elements (CRE) small molecule antagonists, cell-based qHTS assay (AID 1963591; active = well fitted inhibition curve with a large enough effect in the signal ratio in the repeat runs, not every such curve was filed as active; the % refers to the signal ratio; note: % is set by controls: 0 for no effect and ±100 for the full control effect). In short, it runs like this:
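CRE-bla HEK293T cells were plated 18 h at 37 °C/5% CO2, pinned with compound in DMSO, then stimulated with NKH477 at 0.25 uM final for 3 h. LiveBLAzer B/G FRET substrate was added and plates incubated 2 h at room temperature.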

Assay [20] in a line: cAMP Responsive Elements (CRE) small molecule agonists, cell-based qHTS assay (AID 1963590). Note: % is set by controls: 0 for no effect and ±100 for the full control effect. In short, it runs like this:
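CRE-bla HEK 293T cells in DMEM with 10% dialyzed FBS, NEAA, pyruvate and 25 mM HEPES were plated 18 h at 37 C/5% CO2, then exposed to compounds in DMSO for 3 h before LiveBLAzer B/G FRET substrate addition.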

5-hydroxytryptamine receptor 2A (Homo sapiens), sequence (P28223 whole entry, looked up): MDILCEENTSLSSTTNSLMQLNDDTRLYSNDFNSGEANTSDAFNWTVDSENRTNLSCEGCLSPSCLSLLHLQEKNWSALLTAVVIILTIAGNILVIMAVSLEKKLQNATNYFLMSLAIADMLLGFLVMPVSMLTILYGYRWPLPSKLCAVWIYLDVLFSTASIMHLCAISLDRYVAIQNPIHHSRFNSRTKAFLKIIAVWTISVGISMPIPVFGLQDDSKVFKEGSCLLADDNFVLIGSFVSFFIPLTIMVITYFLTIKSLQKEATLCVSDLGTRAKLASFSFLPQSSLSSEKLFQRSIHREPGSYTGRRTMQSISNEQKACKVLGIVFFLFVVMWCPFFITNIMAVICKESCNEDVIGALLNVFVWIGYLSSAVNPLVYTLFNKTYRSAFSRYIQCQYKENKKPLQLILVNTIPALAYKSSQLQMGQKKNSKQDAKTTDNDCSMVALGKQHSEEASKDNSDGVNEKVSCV
Muscarinic acetylcholine receptor M1 (Homo sapiens), sequence (P11229 whole entry, looked up): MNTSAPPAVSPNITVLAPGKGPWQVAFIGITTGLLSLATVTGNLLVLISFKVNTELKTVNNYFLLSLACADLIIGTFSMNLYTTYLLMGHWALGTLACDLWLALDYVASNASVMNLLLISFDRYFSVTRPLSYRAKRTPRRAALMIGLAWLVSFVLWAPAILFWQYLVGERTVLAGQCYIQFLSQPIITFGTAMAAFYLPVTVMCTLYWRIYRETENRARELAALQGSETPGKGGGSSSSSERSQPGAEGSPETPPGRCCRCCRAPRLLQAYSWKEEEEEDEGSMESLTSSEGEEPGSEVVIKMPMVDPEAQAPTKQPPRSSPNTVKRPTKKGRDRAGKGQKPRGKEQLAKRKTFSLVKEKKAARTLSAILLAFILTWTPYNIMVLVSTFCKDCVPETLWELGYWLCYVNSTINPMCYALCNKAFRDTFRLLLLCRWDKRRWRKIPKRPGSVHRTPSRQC
KiSS-1 receptor (Homo sapiens), sequence (Q969F8 whole entry, looked up): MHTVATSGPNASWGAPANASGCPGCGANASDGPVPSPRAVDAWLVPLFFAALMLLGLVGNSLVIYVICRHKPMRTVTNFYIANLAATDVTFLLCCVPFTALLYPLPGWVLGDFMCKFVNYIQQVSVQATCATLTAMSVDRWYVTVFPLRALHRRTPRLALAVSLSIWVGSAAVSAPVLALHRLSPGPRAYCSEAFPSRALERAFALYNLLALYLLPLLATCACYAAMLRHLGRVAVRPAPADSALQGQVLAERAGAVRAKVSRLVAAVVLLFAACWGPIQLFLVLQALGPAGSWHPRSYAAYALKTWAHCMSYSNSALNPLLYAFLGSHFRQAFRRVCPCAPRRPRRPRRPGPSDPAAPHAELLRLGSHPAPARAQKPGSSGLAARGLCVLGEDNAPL
D(2) dopamine receptor (Homo sapiens), sequence (P14416 whole entry, looked up): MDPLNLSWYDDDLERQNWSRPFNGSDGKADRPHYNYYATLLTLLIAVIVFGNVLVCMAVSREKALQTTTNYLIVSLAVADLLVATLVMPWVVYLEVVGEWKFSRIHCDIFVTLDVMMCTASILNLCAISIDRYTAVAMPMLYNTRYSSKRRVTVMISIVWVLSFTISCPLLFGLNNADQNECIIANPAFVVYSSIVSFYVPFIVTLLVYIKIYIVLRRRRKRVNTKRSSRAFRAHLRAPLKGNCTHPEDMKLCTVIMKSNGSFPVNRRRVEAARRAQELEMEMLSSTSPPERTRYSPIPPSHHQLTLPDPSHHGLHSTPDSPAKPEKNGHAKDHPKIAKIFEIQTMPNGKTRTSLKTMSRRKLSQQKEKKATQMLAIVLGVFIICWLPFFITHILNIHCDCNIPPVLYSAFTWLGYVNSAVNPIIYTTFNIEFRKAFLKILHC
Gonadotropin-releasing hormone receptor (Homo sapiens), sequence (P30968 whole entry, looked up): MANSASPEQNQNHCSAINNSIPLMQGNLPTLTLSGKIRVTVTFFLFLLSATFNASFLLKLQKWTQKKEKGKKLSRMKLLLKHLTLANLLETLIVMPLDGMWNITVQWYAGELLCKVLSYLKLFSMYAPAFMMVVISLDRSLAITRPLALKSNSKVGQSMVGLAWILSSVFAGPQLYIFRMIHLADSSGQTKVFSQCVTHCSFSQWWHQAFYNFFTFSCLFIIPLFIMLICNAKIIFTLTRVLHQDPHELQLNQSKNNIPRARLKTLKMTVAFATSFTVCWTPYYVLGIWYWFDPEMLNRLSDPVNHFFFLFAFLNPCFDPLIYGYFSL
Beta-2 adrenergic receptor (Homo sapiens), sequence (P07550 whole entry, looked up): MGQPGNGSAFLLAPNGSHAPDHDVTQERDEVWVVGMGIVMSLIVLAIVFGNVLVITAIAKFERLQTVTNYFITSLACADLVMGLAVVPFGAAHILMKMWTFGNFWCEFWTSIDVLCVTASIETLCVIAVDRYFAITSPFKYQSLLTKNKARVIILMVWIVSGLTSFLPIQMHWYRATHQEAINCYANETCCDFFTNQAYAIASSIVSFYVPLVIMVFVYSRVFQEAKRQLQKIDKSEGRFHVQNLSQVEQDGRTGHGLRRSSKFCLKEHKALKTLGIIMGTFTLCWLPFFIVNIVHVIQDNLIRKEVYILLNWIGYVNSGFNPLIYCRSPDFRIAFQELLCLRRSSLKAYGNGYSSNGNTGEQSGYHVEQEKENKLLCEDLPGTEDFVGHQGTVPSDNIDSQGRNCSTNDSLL

Regarding `NCc1cccc(C2CCN(C(=O)c3ccc(C#Cc4ccccc4F)o3)CC2)c1`, the Potency is 54.5 µM (active) in [1], 21.9 µM (active) in assay [5] and 54.5 µM (active) in assay [7]. Further, the Potency entry in [2], in assay [3], in assay [4] and in assay [6] was “inactive” in each case.
For `COc1cc2ncnc(Nc3cccc(Cl)c3)c2cc1OC`, the activity, positive = activation in assay [8] is -25.9% [at 19 µM]. Besides, the activity change in [9] was -1.73% [at 11.8 µM, stronger effect = higher value]. The activation in assay [10] is 1.01% [at 15.8 µM]; in assay [2], -0.385% [at 11.8 µM]; in [11], -11.3% [at 13.5 µM]; in [3] it was -0.041% [at 13.6 µM]; in assay [13], -4.37% [at 13.5 µM]; in [5], -3.99% [at 15.9 µM]. Besides, the activation is -1.11% [at 15.8 µM] in [6] and -4.16% [at 19 µM] in [17]. Besides, the activity change, negative = cytotoxicity in assay [4] is -15.6% [at 13.5 µM]; in assay [12], -3.32% [at 13.5 µM]. Besides, the activity, negative = inhibition is 2.95% [at 12.7 µM] in [14] and -4.44% [at 12.6 µM] in [15]. The activity change, negative = inhibition in assay [16] was -2.49% [at 19 µM]; in [7] it was -0.58% [at 18.9 µM].
On to `COc1ccccc1OCCNCC(O)COc1cccc2[nH]c3ccccc3c12` (stereo not drawn), for which the Potency entry in assay [8], in [9], in [10], in assay [2], in assay [11] and in assay [3] was “inactive” in each case. The Potency result in assay [4], in assay [12], in [18], in assay [13] and in [19] was “inactive” each time.
Consider `Oc1ccc(CCNCCCCCCNCCc2ccccc2)cc1O`, for which the Potency entry in assay [8], in assay [9], in assay [10], in assay [2], in [11] and in [3] was “inactive” in each case. Moreover, the Potency result in [4], in assay [12], in assay [18], in assay [13], in assay [5] and in assay [6] was “inactive” each time. Also, the Potency result in assay [16] and in assay [17] was “inactive” each time. Also, the Potency in assay [7] was 8.41 µM (active).
As to `COc1cc(NC(C)CCCN)c2ncccc2c1` (stereo not drawn), the Potency in assay [8] was 11.9 µM (active). Further, the Potency entry in [9], in assay [10], in [2], in assay [11], in [3] and in assay [4] was “inactive” in each case. For the same compound, the Potency entry in assay [12], in [18], in assay [13], in assay [20], in assay [19] and in assay [16] was “inactive” each time. Moreover, the Potency result in assay [7] was “inactive”.
With `Cc1cccc(C)c1NC(=O)CN1CCN(CCCC(c2ccc(F)cc2)c2ccc(F)cc2)CC1`, the Potency entry in assay [8], in assay [9], in assay [10], in [2], in assay [11] and in [3] was “inactive” each time. For the same compound, the Potency entry in assay [4], in [12], in assay [13], in [5], in assay [15] and in [6] was “inactive” in each case. In addition, the Potency entry in [20], in [16] and in assay [17] was “inactive” each time. In assay [14], the Potency was 8.18 µM (active).
For the compound `c1cc(CN2CCCCC2)cc(OCCCNc2nc3ccccc3s2)c1`, the Potency result in assay [8], in [9], in assay [10], in [2], in [11] and in [3] was “inactive” throughout. Moreover, the Potency entry in [4], in assay [12], in assay [18], in [5], in assay [6] and in assay [20] was “inactive” throughout. Further, the Potency entry in [17] was “inactive”. In addition, the Potency in assay [15] was 5.79 µM (active).
